Screen size: about 5,500 compounds; about 2,000 (36%) were called active. Roughly 18% stayed inconclusive and do not appear here. Cut-off read from the data, not from the text of the source: active = normalized growth mostly below about 0.91 (no sharp cut-off); inconclusive = no clear call, values can overlap the other calls; inactive = mostly above about 0.92. Some of the results follow.
Test: chemical genetic growth profiling, strain panel (AID 1159580);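 note: tested at 20 µM; growth read once vehicle control cultures reached saturation at 30 °C; 1 = growth at the plate median or of vehicle wells; lower values mean less growth of the strain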
Settings: S. cerevisiae deletion strains, growth OD

Measured: normalized growth

Cc1csc(NC(=O)Nc2ccc(C(F)(F)F)cc2)c1Cl
inactive: locus YAR019C, strain CDC15, hits give low values 0.958 | locus YBL105C, strain PKC1, hits give low values 0.96 | locus YBR135W, strain CKS1, hits give low values 0.948 | locus YBR136W, strain MEC1, hits give low values 0.957 | locus YBR160W, strain CDC28, hits give low values 0.943 | locus YDL017W, strain CDC7, hits give low values 0.954 | locus YDL028C, strain MPS1, hits give low values 0.962 | locus YDL101C, strain DUN1, hits give low values 0.988 | locus YDL108W, strain KIN28, hits give low values 0.948 | locus YDL132W, strain cdc53, hits give low values 0.969 | locus YDL214C, strain PRR2, hits give low values 0.836 | locus YDR052C, strain DBF4, hits give low values 0.961 | locus YDR054C, strain cdc34, hits give low values 0.949 | locus YDR226W, strain ADK1, hits give low values 0.96 | locus YDR477W, strain SNF1, hits give low values 0.905 | locus YER123W, strain YCK3, hits give low values 0.802 | locus YER133W, strain GLC7, hits give low values 0.897 | locus YFL009W, strain cdc4, hits give low values 0.951 | locus YFL029C, strain CAK1, hits give low values 0.946 | locus YFR003C, strain YPI1, hits give low values 0.957 | locus YFR019W, strain FAB1, hits give low values 0.884 | locus YFR028C, strain CDC14, hits give low values 0.945 | locus YGR040W, strain KSS1, hits give low values 0.892 | locus YGR052W, strain FMP48, hits give low values 0.884 | locus YGR092W, strain DBF2, hits give low values 0.861 | locus YHR030C, strain SLT2, hits give low values 0.858 | locus YHR079C, strain IRE1, hits give low values 0.815 | locus YHR082C, strain KSP1, hits give low values 0.873 | locus YHR205W, strain SCH9, hits give low values 0.78 | locus YIL147C, strain SLN1, hits give low values 0.958 | locus YJL095W, strain BCK1, hits give low values 0.832 | locus YJL128C, strain PBS2, hits give low values 0.891 | locus YJL157C, strain FAR1, hits give low values 0.849 | locus YJR016C, strain ILV3, hits give low values 0.95 | locus YJR066W, strain TOR1 (second series), hits give low values 0.854 | locus YJR066W, strain TOR1, hits give low values 0.92 | locus YKL048C, strain ELM1, hits give low values 0.892 | locus YKL067W, strain YNK1, hits give low values 0.831 | locus YKL101W, strain HSL1, hits give low values 0.831 | locus YKL193C, strain SDS22, hits give low values 0.951 | locus YKL203C, strain TOR2, hits give low values 0.957 | locus YLR133W, strain CKI1, hits give low values 0.823 | locus YLR403W, strain SFP1, hits give low values 0.871 | locus YML070W, strain DAK1, hits give low values 0.802 | locus YMR001C, strain CDC5, hits give low values 0.954 | locus YMR205C, strain PFK2 (second series), hits give low values 0.833 | locus YMR277W, strain FCP1, hits give low values 0.966 | locus YNL006W, strain LST8, hits give low values 0.968 | locus YNL020C, strain ARK1, hits give low values 0.823 | locus YNL161W, strain CBK1, hits give low values 0.957 | locus YNL183C, strain NPR1, hits give low values 0.829 | locus YNL207W, strain RIO2, hits give low values 0.945 | locus YNL222W, strain SSU72, hits give low values 0.95 | locus YNL307C, strain MCK1 (second series), hits give low values 0.84 | locus YOL078W, strain AVO1, hits give low values 0.946 | locus YOL136C, strain PFK27, hits give low values 0.801 | locus YOR061W, strain CKA2, hits give low values 0.842 | locus YOR119C, strain RIO1, hits give low values 0.942 | locus YOR231W, strain MKK1, hits give low values 0.762 | locus YOR329C, strain SCD5, hits give low values 0.962 | locus YPL031C, strain PHO85, hits give low values 0.892 | locus YPL153C, strain RAD53, hits give low values 0.88 | locus YPL204W, strain HRR25, hits give low values 0.868 | locus YPL209C, strain IPL1, hits give low values 0.946 | locus YPR025C, strain CCL1, hits give low values 0.966 | locus YPR106W, strain ISR1, hits give low values 0.932 | locus YPR111W, strain DBF20, hits give low values 0.927 | strain NNK1, hits give low values 0.93 | strain TSCII, hits give low values 0.945
active: locus YLR113W, strain HOG1, hits give low values 0.675 | locus YPL256C, strain CLN2, hits give low values 0.724

From PubChem BioAssay AID1159580 (chemical genetic matrix, 2015)
